Drawing on PubChem BioAssay (EPA / NIEHS), this text covers outcome and AC50 for twelve compounds.

Calls of active or inactive are those of the source. How the source made its calls: active means hit-call score of the fitted dose curve at least 0.9, where 1 is the maximum; inactive means score below 0.9.

The first experiment in a line: CCTE_Harrill_HTTr_Apoptosis_MCF7: CCTE's 6-hour Apoptosis Assessment for the High-Throughput Transcriptomics (HTTr) Platform, in MCF-7 cells cultured in DMEM + 10% fetal bovine serum, Harrill Lab (AID 2284011). In a few lines: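 MCF-7 cells in DMEM + 10% FBS exposed 6 h to chemicals over an eight-point dilution series. Caspase-3/7 activation imaged by high-content CellEvent Green staining; fitted bidirectionally versus DMSO.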
For the compound `O=C(C(Cl)Cl)N1CCOC12CCCCC2`, the outcome was inactive.
For the compound `O=C1CCCC1`, the result was inactive.
In the case of `c1ccc2c(c1)ccc1cc3c(ccc4ccccc43)cc12`, the outcome was inactive.
The same measure, in the same setting: with `CC(=O)OC(C)C` the entry was “inactive”.

The nature of the next experiment: CCTE_Shafer_MEA_acute_burst_number: CCTE's Neural Acute Assay for Single-Electrode Bursts, Shafer Lab (AID 2284013). In a few lines: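 Rat cortical cultures, DIV 13/15; 40 min baseline, then 40 min with compound 0.03-40 uM, 37 C. Spikes: 300-5000 Hz band-pass, threshold 8x rms noise. Readout = % change in single-electrode bursts vs baseline, loss-of-signal fit.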
In the case of `CO[Si](OC)(OC)c1ccccc1`, the compound was called inactive.
The same measure, in the same setting: with `CCCCC(CC)COCC1CO1` (centres undefined) the entry was “inactive”.
`CCO[Si](C)(OCC)OCC`: the call was inactive.
As for `O=C1CCCN1CCO`, the compound was called inactive.
For the compound `O=C(c1ccc(O)cc1)c1ccc(O)cc1O`, the call was inactive.
Regarding `Nc1ccc(N)c(Cl)c1`, the call was inactive.
Turning to `C=C[Si](OC(C)=O)(OC(C)=O)OC(C)=O`, the call was inactive.
Still for that read-out and setting: with `CN1C(=O)N(C)C(O)C1O` (centres undefined) the entry was “inactive”.

A short description of a further experiment: CCTE_Shafer_MEA_acute_burst_duration_mean: CCTE's Neural Acute Assay for Mean Burst Duration, Shafer Lab (AID 2284014).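 Further: hits are decreases in mean burst duration relative to DMSO controls.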 Summed up: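 Primary rat cortical neurons on 16-electrode MEA wells, treated on DIV 13 or 15 with compound (0.03-40 uM; ≥3 wells each). 40-min baseline and 40-min exposure recordings at 37 C; percent change in mean burst duration per well versus DMSO.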
Regarding `CO[Si](OC)(OC)c1ccccc1`, the compound was classed as inactive.
Turning to `CCCCC(CC)COCC1CO1` (centres undefined), the outcome was inactive.
In the case of `CCO[Si](C)(OCC)OCC`, the compound was called inactive.
Consider `O=C1CCCN1CCO`, for which the call was inactive.
Same read-out and setting: with `O=C(c1ccc(O)cc1)c1ccc(O)cc1O` the entry was “inactive”.
On to `Nc1ccc(N)c(Cl)c1`, for which the call was inactive.
As for `C=C[Si](OC(C)=O)(OC(C)=O)OC(C)=O`, the outcome was inactive.
Still for that read-out and setting: with `CN1C(=O)N(C)C(O)C1O` (centres undefined) the entry was “inactive”.

The next experiment is described as follows: CCTE_Shafer_MEA_acute_per_burst_spike_number_mean: CCTE's Neural Acute Assay for Average Number of Spikes Per Burst, Shafer Lab (AID 2284015).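 Further: hits are decreases in mean spikes per burst versus baseline.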 Summed up: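 Primary rat cortical neurons on 48-well MEA plates, treated on DIV 13 or 15 at 0.03-40 uM. Spontaneous activity recorded 40 min before and 40 min after compound at 37 C; percent change in mean spikes per single-electrode burst per well, fitted in the loss direction versus DMSO.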
Consider `CO[Si](OC)(OC)c1ccccc1`, for which the compound was called inactive.
Regarding `CCCCC(CC)COCC1CO1` (centres undefined), the call was inactive.
Turning to `CCO[Si](C)(OCC)OCC`, the call was inactive.
For the compound `O=C1CCCN1CCO`, the compound was called inactive.
Still for that read-out and setting: to `O=C(c1ccc(O)cc1)c1ccc(O)cc1O` belongs “inactive”; to `Nc1ccc(N)c(Cl)c1`, “inactive”.
`C=C[Si](OC(C)=O)(OC(C)=O)OC(C)=O`: the result was inactive.
`CN1C(=O)N(C)C(O)C1O` (centres undefined): the result was inactive.

The nature of a further experiment: CCTE_Shafer_MEA_acute_interburst_interval_mean: CCTE's Neural Acute Assay for Mean Interburst Interval, Shafer Lab (AID 2284016).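 Further: percent change of mean interburst interval versus each well's own pre-dose baseline; curves fitted for decrease in interburst interval relative to DMSO.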 Summed up:
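Primary rat cortical neurons on 16-electrode MEA wells were recorded 40 min at baseline on DIV 13 or 15, then 40 min after compound (0.03-40 uM), at 37 C. Value is percent change in mean interburst interval per well, DMSO as negative control.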
As to `CO[Si](OC)(OC)c1ccccc1`, the compound was classed as inactive.
On to `CCCCC(CC)COCC1CO1` (centres undefined), for which the outcome was inactive.
For `CCO[Si](C)(OCC)OCC`, the outcome was inactive.
Regarding `O=C1CCCN1CCO`, the result was inactive.
Regarding `O=C(c1ccc(O)cc1)c1ccc(O)cc1O`, the AC50 – broadly, the concentration giving half of the maximal activity seen – was 15 µM (active).
As to `Nc1ccc(N)c(Cl)c1`, the call was inactive.
As to `C=C[Si](OC(C)=O)(OC(C)=O)OC(C)=O`, the outcome was inactive.
In the case of `CN1C(=O)N(C)C(O)C1O` (centres undefined), the outcome was inactive.

The next experiment can be described thus: CCTE_Shafer_MEA_acute_burst_percentage_mean: CCTE's Neural Acute Assay for Percentage of Spikes in a Burst, Shafer Lab (AID 2284017). Summed up: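 Primary rat cortical neurons on 16-electrode MEA wells; 40 min baseline recorded at DIV 13 or 15, then 40 min after compound (0.03-40 uM) at 37 C. Well-mean fraction of spikes in single-electrode bursts; percent change from baseline, DMSO as negative control.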
For `CO[Si](OC)(OC)c1ccccc1`, the call was inactive.
For the compound `CCCCC(CC)COCC1CO1` (centres undefined), the compound was called inactive.
As to `CCO[Si](C)(OCC)OCC`, the result was inactive.
Consider `O=C1CCCN1CCO`, for which the compound was called inactive.
Consider `O=C(c1ccc(O)cc1)c1ccc(O)cc1O`, for which the compound was called inactive.
On to `Nc1ccc(N)c(Cl)c1`, for which the outcome was inactive.
Consider `C=C[Si](OC(C)=O)(OC(C)=O)OC(C)=O`, for which the result was inactive.
With `CN1C(=O)N(C)C(O)C1O` (centres undefined), the compound was called inactive.

The nature of the next experiment: CCTE_Shafer_MEA_acute_burst_percentage_std: CCTE's Neural Acute Assay for Standard Deviation of Burst Percentage, Shafer Lab (AID 2284018).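 Further: fitted in the negative direction so actives lower burst percentage SD.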 Summed up: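 Primary rat cortical neurons on 16-electrode MEA wells were recorded 40 min at baseline (DIV 13 or 15), then 40 min after compound (0.03-40 uM), at 37 C. Well value is SD across electrodes of spikes-in-bursts/total spikes; endpoint is percent change, DMSO-referenced.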
As to `CO[Si](OC)(OC)c1ccccc1`, the compound was classed as inactive.
The same measure, in the same setting: with `CCCCC(CC)COCC1CO1` (centres undefined) the entry was “inactive”; with `CCO[Si](C)(OCC)OCC`, “inactive”.
As for `O=C1CCCN1CCO`, the compound was called inactive.
As to `O=C(c1ccc(O)cc1)c1ccc(O)cc1O`, the result was inactive.
Still for that read-out and setting: with `C=C[Si](OC(C)=O)(OC(C)=O)OC(C)=O` the entry was “inactive”; with `CN1C(=O)N(C)C(O)C1O` (centres undefined), “inactive”.

The next experiment is described as follows: CCTE_Shafer_MEA_acute_per_network_burst_spike_number_mean: CCTE's Neural Acute Assay for Average Number of Spikes in a Network Burst, Shafer Lab (AID 2284019). In a few lines:
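Primary rat cortical neurons on 16-electrode MEA wells, DIV 13 or 15, 37 C; 40-min baseline then 40-min recording with compound (0.03-40 uM). Spikes per network burst (total spikes/number of bursts) expressed as percent change from baseline, DMSO reference.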
`CO[Si](OC)(OC)c1ccccc1`: the outcome was inactive.
Take `CCCCC(CC)COCC1CO1` (centres undefined): the compound was called inactive.
On to `CCO[Si](C)(OCC)OCC`, for which the outcome was inactive.
As to `O=C1CCCN1CCO`, the outcome was inactive.
As to `O=C(c1ccc(O)cc1)c1ccc(O)cc1O`, the outcome was inactive.
The same measure, in the same setting: to `Nc1ccc(N)c(Cl)c1` belongs “inactive”; to `C=C[Si](OC(C)=O)(OC(C)=O)OC(C)=O`, “inactive”; to `CN1C(=O)N(C)C(O)C1O` (centres undefined), “inactive”.

A further experiment in a line: CCTE_Shafer_MEA_acute_per_network_burst_spike_number_std: CCTE's Neural Acute Assay for Standard Deviation of Number of Spikes in a Network Burst, Shafer Lab (AID 2284020).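 Further: fitted for decrease in spike-number SD versus DMSO so actives lower it.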 Summed up:
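Primary rat cortical neurons on 48-well MEAs (16 electrodes/well) recorded at DIV 13 or 15: 40-min baseline, then 40 min with compound (0.03-40 uM), 37 C. Value is percent change in SD of spikes per network burst, relative to DMSO.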
Take `CO[Si](OC)(OC)c1ccccc1`: the result was inactive.
As for `CCCCC(CC)COCC1CO1` (centres undefined), the call was inactive.
For `CCO[Si](C)(OCC)OCC`, the result was inactive.
With `O=C1CCCN1CCO`, the compound was called inactive.
The same measure, in the same setting: to `O=C(c1ccc(O)cc1)c1ccc(O)cc1O` belongs “inactive”; to `Nc1ccc(N)c(Cl)c1`, “inactive”.
Same read-out and setting: to `C=C[Si](OC(C)=O)(OC(C)=O)OC(C)=O` belongs “inactive”; to `CN1C(=O)N(C)C(O)C1O` (centres undefined), “inactive”.

A short description of the next experiment: CCTE_Shafer_MEA_acute_per_network_burst_electrodes_number_mean: CCTE's Neural Acute Assay for Mean Number of Electrodes in a Network Burst, Shafer Lab (AID 2284021).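 Further: curves fitted for decreases only so hits reduce electrodes per burst.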 Summed up: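 Rat primary cortical neurons on 48-well MEAs, DIV 13 or 15, were treated at 0.03-40 uM. Spikes were detected at 8x rms noise and recorded at 37 C. The mean electrodes per network burst in a 40 min exposure recording was expressed as percent change from a 40 min baseline.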
For `CO[Si](OC)(OC)c1ccccc1`, the call was inactive.
For the compound `CCCCC(CC)COCC1CO1` (centres undefined), the result was inactive.
As to `CCO[Si](C)(OCC)OCC`, the compound was classed as inactive.
In the case of `O=C1CCCN1CCO`, the result was inactive.
Still for that read-out and setting: to `O=C(c1ccc(O)cc1)c1ccc(O)cc1O` belongs “inactive”; to `Nc1ccc(N)c(Cl)c1`, “inactive”.
Same read-out and setting: with `C=C[Si](OC(C)=O)(OC(C)=O)OC(C)=O` the entry was “inactive”; with `CN1C(=O)N(C)C(O)C1O` (centres undefined), “inactive”.

The nature of the next experiment: CCTE_Shafer_MEA_acute_network_burst_percentage: CCTE's Neural Acute Assay for Percentage of Network Bursts, Shafer Lab (AID 2284022).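 Further: curves fitted for loss so actives lower network burst percentage.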 In a few lines: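 Rat primary cortical neuron networks on 48-well MEA plates, DIV 13 or 15, treated acutely with compound (0.03-40 uM, at least three wells). Percent of spikes within network bursts compared between 40-min recordings before and during exposure at 37 C, expressed as percent change.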
Take `CO[Si](OC)(OC)c1ccccc1`: the result was inactive.
For `CCCCC(CC)COCC1CO1` (centres undefined), the compound was called inactive.
For the compound `CCO[Si](C)(OCC)OCC`, the compound was classed as inactive.
Consider `O=C1CCCN1CCO`, for which the compound was classed as inactive.
Take `O=C(c1ccc(O)cc1)c1ccc(O)cc1O`: the result was inactive.
As for `Nc1ccc(N)c(Cl)c1`, the compound was classed as inactive.
On the same count and under the same terms, with `C=C[Si](OC(C)=O)(OC(C)=O)OC(C)=O` the entry was “inactive”; with `CN1C(=O)N(C)C(O)C1O` (centres undefined), “inactive”.

A short description of a further experiment: CCTE_Shafer_MEA_acute_cross_correlation_area: CCTE's Neural Acute Assay for Area of Cross Correlation, Shafer Lab (AID 2284024).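 Further: curves fitted for loss of cross-correlation area so actives lower synchrony.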 Summed up: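 Rat primary cortical neurons on 48-well MEA, DIV 13 or 15; compounds 0.03-40 uM. Baseline and post-exposure 40 min recordings at 37 C; percent change in area under pooled inter-electrode cross-correlation near zero lag, relative to DMSO.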
As for `CO[Si](OC)(OC)c1ccccc1`, the compound was called inactive.
In the case of `CCCCC(CC)COCC1CO1` (centres undefined), the compound was classed as inactive.
For the compound `CCO[Si](C)(OCC)OCC`, the compound was classed as inactive.
As for `O=C1CCCN1CCO`, the result was inactive.
Take `O=C(c1ccc(O)cc1)c1ccc(O)cc1O`: the call was inactive.
For the compound `Nc1ccc(N)c(Cl)c1`, the compound was classed as inactive.
On to `C=C[Si](OC(C)=O)(OC(C)=O)OC(C)=O`, for which the compound was called inactive.
Regarding `CN1C(=O)N(C)C(O)C1O` (centres undefined), the outcome was inactive.

The next experiment is described as follows: CCTE_Shafer_MEA_acute_synchrony_index: CCTE's Neural Acute Assay for Synchrony, Shafer Lab (AID 2284027).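 Further: network synchrony index of spontaneous spiking in primary rat cortical neurons on MEAs; fitted for loss of signal so actives lower synchrony relative to DMSO.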 In a few lines:
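Spontaneous firing of mature rat cortical networks is captured extracellularly on microelectrode arrays at 37 C, with wells needing ≥10 active electrodes. Each compound (0.03-40 uM) is judged by the change in synchrony index from baseline over 40 min.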
With `CO[Si](OC)(OC)c1ccccc1`, the result was inactive.
Same read-out and setting: with `CCCCC(CC)COCC1CO1` (centres undefined) the entry was “inactive”.
For `CCO[Si](C)(OCC)OCC`, the outcome was inactive.
Take `O=C1CCCN1CCO`: the compound was classed as inactive.
For the compound `O=C(c1ccc(O)cc1)c1ccc(O)cc1O`, the compound was classed as inactive.
With `Nc1ccc(N)c(Cl)c1`, the result was inactive.
For `C=C[Si](OC(C)=O)(OC(C)=O)OC(C)=O`, the compound was called inactive.
Still for that read-out and setting: to `CN1C(=O)N(C)C(O)C1O` (centres undefined) belongs “inactive”.
